Screening results (PubChem BioAssay)
ELG1 DNA repair = ELG1-dependent DNA repair inhibition. 2.3% of 330,000 active. Potency, µM (series often up to 46.1 µM), for inactives: at the top dose activity change, negative = inhibition, most hits filed as inhibitors. HEK293T ELG1-luciferase reporter, luminescence, 16 h; DNA damage induced by 5-fluorouridine. AID 504467; also: nearly all actives have a fitted effect of over 55% in size
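DMSO vehicle served as the neutral condition. Each well held 2,000 cells given 5-fluorouridine plus compound; after 16 hr at 37 °C/5% CO2, ONE-Glo was added and luciferase measured 30 min later.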
TDP1 cell noCPT = qHTS for Inhibitors of human tyrosyl-DNA phosphodiesterase 1 (TDP1): qHTS in cells in absence of CPT. DT40 Tdp1-/- hTDP1 cells, no CPT, ATP luminescence, 48 h. Potency, µM (series often up to 46.2 µM), inactives show top-dose activity change, negative = growth inhibition, actives largely listed as inhibitors. 15% of 420,000 active; also: nearly all actives have a fitted effect of over 55% in size
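Chicken DT40 Tdp1-/- cells stably complemented with human TDP1 were seeded at 400 cells/well with DMSO in place of 20 nM camptothecin. After compound pinning, cells grew at least 48 hr at 37 °C; viability read by CellTiter-Glo luminescence.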
RORgamma inh = ROR gamma (mouse) transcription inhibition; P51450; Drosophila S2 Gal4-RORgamma UAS-luciferase reporter, 20 h; Potency, µM (highest dose often 53.6 µM), for the others: at the top dose activity change, negative = inhibition, actives largely listed as inhibitors; 5.4% of 310,000 active; AID 2551; also: nearly all actives have a fitted effect of over 60% in size
Target sequence (P51450 whole entry, looked up, the tested form may be a part): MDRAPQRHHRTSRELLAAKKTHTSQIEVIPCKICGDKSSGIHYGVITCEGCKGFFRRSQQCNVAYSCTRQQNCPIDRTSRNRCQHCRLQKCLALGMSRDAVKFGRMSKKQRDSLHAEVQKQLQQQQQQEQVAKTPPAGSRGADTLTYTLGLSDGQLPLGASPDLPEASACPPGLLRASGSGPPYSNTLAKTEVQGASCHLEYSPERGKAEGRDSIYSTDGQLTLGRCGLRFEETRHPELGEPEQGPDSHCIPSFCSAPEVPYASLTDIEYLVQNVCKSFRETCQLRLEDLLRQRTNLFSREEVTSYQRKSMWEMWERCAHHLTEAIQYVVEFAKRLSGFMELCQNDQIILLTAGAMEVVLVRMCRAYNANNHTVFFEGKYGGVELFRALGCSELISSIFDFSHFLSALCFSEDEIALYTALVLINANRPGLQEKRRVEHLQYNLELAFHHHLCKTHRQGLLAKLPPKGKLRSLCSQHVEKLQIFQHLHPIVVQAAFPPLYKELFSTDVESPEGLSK
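Stable Schneider cell line, Gal4 DNA-binding domain fused to ROR gamma, UAS-luciferase. Cmpd 1 hr RT → CuSO4 700 uM final → 20 hr RT → luciferase reagent 10 min → luminescence.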
Gal4-VP16 FLuc = inhibits Gal4-VP16 luciferase reporter, ROR gamma counter-screen; 3.5% of 310,000 active; AID 2546; Drosophila S2 Gal4-VP16 UAS-luciferase, luminescence, 20 h; Potency, µM (series often up to 53.6 µM), without a hit: at the highest dose activity, negative = inhibition, most hits filed as inhibitors;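 also: Gal4-VP16 expression switched on by copper sulfate through the metallothionein promoter; nearly all actives have a fitted effect of over 50% in size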
DT40 TDP1 CPT = growth inhibition of DT40 Tdp1-/-;hTDP1 cells with camptothecin (screen for TDP1 inhibitors); chicken DT40 Tdp1-/-;hTDP1 cells + 20 nM CPT, ATP luminescence, 48 h; Potency, µM (doses to about 46.2 µM), without a hit: top-dose activity change, negative = growth inhibition, usual class: inhibitors; 12% of 420,000 active; AID 686979; also: nearly all actives have a fitted effect of over 55% in size
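Chicken DT40 Tdp1-/- cells stably complemented with human TDP1 were seeded at 400 cells/well in medium containing 20 nM camptothecin, exposed to pin-transferred compounds, and grown at 37 °C for at least 48 hr. Viability was read as ATP luminescence.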
12-LOX inh = blocks human arachidonate 12S-lipoxygenase; P18054; purified 12hLO, xylenol orange hydroperoxide absorbance; Potency, µM (doses to about 108 µM), for inactives: top-dose activity change, negative = inhibition, hits mostly inhibitors; 1.1% of 580,000 active; AID 1671190
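Purified human 12hLO (150 nM final) in 25 mM Hepes, 0.01% Triton X-100, pH 7.0 was preincubated 15 min at room temperature with compound. Then 40 uM arachidonic acid was added, 30 min. Hydroperoxide was read by Fe-XO absorbance ratio 573/405 nm.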
The depositor's hits bear a star; u = inconclusive; x = not tested or not shown; [ ] = remark or other dose. Only some compounds are listed: those with a hit (about 15% of all), similar ones and a draw of the others. Calls follow the shape of the dose curve; as a rule, active = well fitted curve in the direction sought with a large enough effect; inconclusive = small, poorly fitted or top-dose-only effect, or another doubt; inactive = no such curve, though single readings can be large; an effect the other way counts as inactive or inconclusive. % is scaled to controls: 0 for no effect and ±100 for the full control effect; potency is read from the fitted curve at half-maximal effect.

SMILES | ELG1 DNA repair | TDP1 cell noCPT | RORgamma inh | Gal4-VP16 FLuc | DT40 TDP1 CPT | 12-LOX inh
CCC(=O)Oc1ccc(C(=O)Nc2ccc(-c3nc4cc(C)ccc4o3)cc2)cc1 | x | x | x | x | x | 23%
Cc1cc(C)cc(OCC(=O)Nc2ccncc2)c1 | 16µM* | u | u | u | -19% | 21%
COc1cccc2cc(C(=O)NCc3ccc(Cl)cc3)c(=N)oc12 | 22% | u | 0.089µM* | u | 23µM* | 0%
COc1ccc(CC(=O)N2[C@@H]3CC[C@H]2CC(NC(=O)c2cnc(C)cn2)C3)cc1OC (some centres undefined) | x | x | x | x | x | 66%
CC(=O)N1CCc2cc(S(=O)(=O)C(C)CC(=O)Nc3ccc(OC(F)(F)F)cc3)ccc21 (centres undefined) | -3% | u | 3% | u | 21µM* | 9%
CCCCn1c(SCc2cccc([N+](=O)[O-])c2)nc2ccsc2c1=O | u | 23µM* | u | 3% | u | 2%
CC(C)N(Cc1ccccc1)C(=O)CN1C(=O)COc2ccc(S(=O)(=O)N3CCCCCC3)cc21 | -27% | 13µM* | 24% | 0% | 15µM* | u
CCOC(=O)c1c(C)[nH]c2ccc3c(c12)CN1CCc2cc(OC)ccc2[C@@H]1O3 | x | 7.5µM* | 40% | u | 8.4µM* | 54%
C(=C\c1ccccc1)/CN1CCN(C(c2cc3ccccc3o2)c2nnnn2Cc2ccccc2)CC1 (centres undefined) | x | 16µM* | x | x | u | -3%
COc1cc(-c2onc(C)c2C(=O)NCC2CCCO2)cc(OC)c1OC (centres undefined) | x | x | x | x | x | 18%
CN(C)c1ncc2nc(CCc3ccccc3)c(=O)n(Cc3cccs3)c2n1 | x | 16µM* | 11% | -13% | u | u
COc1ccc2cnn(CC(=O)Nc3ccccc3Br)c(=O)c2c1OC | x | x | x | x | x | -16%
Cc1cccc(N(CC(=O)N[C@H]2CC[C@H]2NC2CCCC2)S(C)(=O)=O)c1 | x | x | x | x | x | 1%
COc1ccc(C)cc1NC(=O)CSc1nc2ccccc2nc1N1CCOCC1 | x | 23µM* | x | x | u | 3%
COc1ccc(CCC(=O)Nc2nc3ccccc3[nH]2)cc1OC | -8% | 2% | 0% | 9% | -2% | 0%
CC(C)C(NC(=O)c1ccc(I)cc1)C(C)C | x | x | x | x | x | 4%
CCCc1cc(=O)oc2c(C)c(O[C@@H]3O[C@H](CO)[C@@H](O)[C@H](O)[C@H]3O)ccc12 | u | 7.3µM* | -10% | 1% | u | 7%
COc1ccccc1CNC(=S)NCCc1ccccc1 | u | -24% | 2.5µM* | u | -1% | u
C=CCNC(=O)[C@@H]1Cc2cn(CC3CC3)c3cccc(c23)[C@H](CC(C)C)N1 | x | x | x | x | x | 19%[176 µM]
CCCCNC(=O)c1nc(C2CCN(S(=O)(=O)c3ccccc3C(F)(F)F)CC2)oc1-c1ccccc1 | x | 16µM* | x | x | 23µM* | 1%
CCOC(=O)c1ccc(NC(=O)Cn2nnc(-c3ccccc3F)n2)cc1 | -2% | u | 23% | 0% | u | 21%
CCC1CCCCN1CCCNC(=O)c1ccc2c(c1)N(Cc1ccccc1)C(=O)c1ccccc1S2(=O)=O (centres undefined) | x | u | x | x | u | -17%
CC(=O)c1ccc(Nc2cc(C)nc3c(C)cc(C)cc23)cc1 | u | 4.6µM* | u | u | 4.6µM* | -7%
Oc1ccccc1N=Cc1c(O)ccc2ccccc12 | -4% | -17% | 8.9µM* | u | u | -14%
Cc1nnc(SCC(=O)c2cc(C)n(-c3ccc4c(c3)OCO4)c2C)s1 | u | 23µM* | u | u | 26µM* | u
SMILES | ELG1 DNA repair | TDP1 cell noCPT | RORgamma inh | Gal4-VP16 FLuc | DT40 TDP1 CPT | 12-LOX inh
O=C(CC12CC3CC(CC(C3)C1)C2)NC(=S)NCc1ccccc1 | 5% | 18µM* | 2µM* | 1.6µM* | u | 28µM*
O=C(CC1CCN(C(=O)c2cc(F)ccc2F)C1)NC1CC1 (centres undefined) | x | x | x | x | x | 42%
COCCOC(=O)C1=C(C)NC(SCC(=O)NC(C)(C)C)=C(C#N)C1c1ccco1 (centres undefined) | u | 23µM* | 2% | 4% | 26µM* | 43%
NNc1ccc(Cl)nn1 | u | 4% | 10µM* | u | 7% | u
COc1ccc(NC(=O)Cn2c(=O)n(CCCC(=O)NCc3ccccc3OC)c(=O)c3ccccc32)cc1Cl | x | -21% | x | x | u | -28%
Cc1ccc(S(=O)(=O)N2CCCc3cc(NC(=O)c4ccc(Cl)cc4)ccc32)cc1 | x | u | x | x | u | 4%
CCCCN(C)C(=O)CSc1c2c(nc3ccc(Cl)cc13)CCCC2 | x | u | x | x | u | 1%
COc1cc(/C=N/O)ccc1OCc1ccc(Cl)cc1 | u | x | 1.1µM* | u | x | -7%
COc1ccc(C(=O)N(Cc2cc(OC)c(OC)c(OC)c2)c2ccccn2)cc1 | x | 21µM* | x | x | u | 0%
CCOC(=O)c1ccc(N2C(=O)c3[nH]nc(-c4ccc(C)cc4)c3C2c2ccc(O)cc2)cc1 (centres undefined) | x | u | x | x | u | -25%
N#Cc1nc(-c2ccccc2Cl)oc1NC1CCCCC1 | x | x | x | x | x | -11%
COc1cccc(-n2c(SCc3cc(=O)oc4cc(O)c(O)cc34)nc3ccccc3c2=O)c1 | -8% | u | -17% | -1% | u | 7.1µM*
COC(=O)C1=C(C)N(C)C(C)=C(C(=O)OC)C1c1ccccc1C | -5% | u | 0% | 6% | u | 351%
COc1cc(Cl)c(NS(=O)(=O)c2ccc3c(c2)CC(C)N3C(=O)C2CCC2)c(OC)c1 (centres undefined) | x | 5.8µM* | x | x | 6.5µM* | -7%
Cc1ccc(C(=O)Nc2cccc(C(=O)N/N=C/c3ccc(O)cc3)c2)cc1 | u | -27% | -17% | u | -7% | 21%
COCCN1CCn2c(nc3cc(NC(=O)NC4CCCCC4)ccc32)C1 | u | 16µM* | 0% | -5% | u | 83%
Cc1cc(C)n2c(NC3CCCCC3)c(-c3ccccn3)nc2n1 | x | 23µM* | x | x | u | -19%
